Results taken from PubChem BioAssay (EPA / NIEHS).
Inconclusive results are not listed. More than one record can exist for a structure, and the calls need not agree. Activity calls are given as the source filed them. Rule for the calls: active = hit-call score of the fitted dose curve at least 0.9, where 1 is the maximum; inconclusive = response in the unintended direction; inactive = score below 0.9.

Target: human Peroxisome Proliferator-activated Receptor alpha (PPARa), PPARA (gene 5465) (UniProt Q07869)
Experiment: ATG_PPARa_TRANS: Attagene TRANS-FACTORIAL HepG2 Assay for human Peroxisome Proliferator-activated Receptor alpha (PPARa) (AID 2283001);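 for AC50: potency for gain of reporter signal over DMSO so agonist or activator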
Procedure: ATG_TRANS is a cell-based, multiplexed-readout assay that uses HepG2, a human liver cell line, with measurements taken at 24 hours after chemical dosing in a 24-well plate.ATG_PPARa_TRANS is one of 30 assay component(s) measured or calculated from the ATG_TRANS assay. It is designed to make measurements of mRNA induction, a form of inducible reporter, as detected with fluorescence intensity signals by Reverse transcription polymerase chain reaction (RT-PCR) and Capillary electrophoresis technology.Data from the assay component ATG_PPARa_TRANS was analyzed into 1 assay endpoint. This assay endpoint, ATG_PPARa_TRANS, was analyzed in the positive analysis fitting direction relative to DMSO as the negative control and baseline of activity. Using a type of inducible reporter, measures of mRNA for gain-of-signal activity can be used to understand the reporter gene at the transcription factor-level as they relate to the gene PPARA. Furthermore, this assay endpoint can be referred to as a primary readout, because this assay has produced multiple assay endpoints where this one serves a reporter gene function. To generalize the intended target to other relatable targets, this assay endpoint is annotated to the nuclear receptor intended target family, where the subfamily is non-steroidal.
Human liver HepG2 cells are transiently transfected with multiple reporter transcription units (MRTUs) in 6-well plates using FuGene 6 reagent (Roche; 3 ml FuGene/1 mg DNA). The MRTU constructs are regulated by a cis-regulating element (promoter). […] A major difference between the CIS and TRANS system is that in CIS activities of endogenous TFs are measured, whereas the TRANS assay evaluates changes in activities of exogenous, chimeric NR-Gal4 proteins. […] At the end of 24 hour incubation, total RNA was isolated using TriZol reagent (Invitrogen). The isolated RNA is then reverse-transcribed using oligo(dT) primer and Mo-MLV reverse transcriptase (Invitrogen) with DNAse I (Ambion) treatment for 30 min. The one-tenth of the produced cDNA was amplified by PCR using Taq DNA polymerase (Invitrogen) and two reporter sequence-specific primers. The PCR products were fluorescently labeled by primer extension with 6-arboxyfluorescein (6-FAM) 5'-labeled reporter sequence-specific primer (2 min at 95 C, 20 s at 68 C and 10 min at 72 C) and these products were digested with 5U of HpaI (New England Biolabs) for 2h at 37 C. The fragments were purified using Qiaquick PCR columns (Qiagen), analyzed on an ABI 3130xL genetic analyzer (Applied Biosystems) with peak positions identified by using a set of X-rhodamine (ROX)-labeled MapMarker1000 molecular weight standards (BioVentures). The raw capillary electrophoresis data was processed using Attagraph software (Attagene).

human Peroxisome Proliferator-activated Receptor alpha (PPARa), PPARA (gene 5465), sequence (Q07869 whole entry, looked up): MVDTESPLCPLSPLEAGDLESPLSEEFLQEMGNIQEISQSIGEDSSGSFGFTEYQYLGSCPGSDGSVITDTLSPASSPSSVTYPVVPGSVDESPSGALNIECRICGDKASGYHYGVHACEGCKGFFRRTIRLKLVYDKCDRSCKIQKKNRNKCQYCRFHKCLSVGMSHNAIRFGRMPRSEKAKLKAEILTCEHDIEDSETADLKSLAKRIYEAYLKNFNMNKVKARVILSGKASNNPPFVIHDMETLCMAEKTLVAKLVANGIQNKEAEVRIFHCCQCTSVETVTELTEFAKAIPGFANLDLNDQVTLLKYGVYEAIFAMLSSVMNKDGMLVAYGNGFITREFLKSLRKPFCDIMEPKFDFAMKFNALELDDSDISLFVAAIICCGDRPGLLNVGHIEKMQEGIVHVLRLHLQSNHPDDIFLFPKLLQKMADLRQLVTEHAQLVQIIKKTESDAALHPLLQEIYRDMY

SMILES	outcome	AC50
C=C(C)C(=O)[O][Sn]([CH2]CCC)([CH2]CCC)[CH2]CCC	inactive	–
Oc1c(I)cc(I)cc1I	–	16.6 µM (active)
CC(=O)C=C(C)C	inactive	–
COc1cc2c(cc1OC)[C@@]13CCN4CC5=CCO[C@H]6CC(=O)N2[C@H]1[C@H]6[C@H]5C[C@H]43	inactive	–
Nc1ccc(Cl)cc1C(=O)c1ccccc1	inactive	–
O=C(CCl)CCl	inactive	–
CCC(=O)c1ccccc1	inactive	–
NC(=O)O	inactive	–
CC(=O)C(Cl)C(=O)N(C)C (stereo not given)	inactive	–
COP(=O)(OC)OC	inactive	–
O=c1[nH]c(=O)[nH]c(=O)[nH]1	inactive	–
COP(=S)(OC)Oc1ccc(S(=O)(=O)N(C)C)cc1	inactive	–
C[C@]12CC[C@H](O)CC1=CC[C@@H]1[C@@H]2CC[C@]2(C)C(=O)CC[C@@H]12	inactive	–
CCC[CH2][Sn]([CH2]CCC)([CH2]CCC)[O]C(=O)c1ccccc1	inactive	–
Oc1ccc(-c2ccccc2)cc1	inactive	–
C=CC#N	inactive	–
CC12CC1(C)C(=O)N(c1cc(Cl)cc(Cl)c1)C2=O (stereo not given)	inactive	–
COc1ccccc1OC	inactive	–
COc1ccc(C=O)cc1OC	inactive	–
C1CCC(NC2CCCCC2)CC1	inactive	–

SMILES	outcome	AC50
O=CC=O	inactive	–
O=C(O)C(F)(F)C(F)(F)C(F)(F)C(F)(F)C(F)(F)C(F)(F)C(F)(F)C(F)(F)C(F)(F)C(F)(F)F	inactive	–
Clc1ccc(COC(Cn2ccnc2)c2ccc(Cl)cc2Cl)cc1 (stereo not given)	–	0.0853 µM (active)
CCc1ccccc1N	inactive	–
COS(=O)(=O)c1ccc(C)cc1	inactive	–
NC(=S)Nc1ccccc1	inactive	–
COc1cc(-c2ccc(N)c(OC)c2)ccc1N	inactive	–
O=Cc1cccc(Oc2ccccc2)c1	inactive	–
CCCCCCCCc1ccc(O)cc1	inactive	24.8 µM (active)
CCN1CCC2(CC1)COc1cc3c(cc12)N(C(=O)c1ccc(-c2ccc(-c4nnc(C)o4)cc2C)cc1)CC3	inactive	–
CCc1ccccc1C	inactive	–
CN(C)N=O	inactive	–
BrCCBr	inactive	–
COC(=O)Cc1ccccc1	inactive	–
Cc1cc(Cl)ccc1O[C@H](C)C(=O)O	inactive	–
Nc1cccc2ccccc12	inactive	–
C[C@H]1CCCC(=O)CCC/C=C/c2cc(O)cc(O)c2C(=O)O1	inactive	–
CC1(C)CCC(Cc2ccc(Cl)cc2)C1(O)Cn1cncn1 (stereo not given)	inactive	–
N#CCCO	inactive	–
